Values joined by “and” are separate entries in the source; they are usually repeats but may differ in a detail not shown here. Identical values can stand only once. Among all 20,000 compounds or so, about 25 (0.1%) were called active. Many of the other results were omitted from the sample, so actives are more common in it than they were. Unmarked numbers belong to inactive results. Rule as the data show it: active = % bound below about 75%; inactive = the rest.
Molecular target: Nucleoprotein (Rift valley fever virus (strain ZH-548 M12)) (UniProt P21700)
Sequence (P21700 whole entry, looked up): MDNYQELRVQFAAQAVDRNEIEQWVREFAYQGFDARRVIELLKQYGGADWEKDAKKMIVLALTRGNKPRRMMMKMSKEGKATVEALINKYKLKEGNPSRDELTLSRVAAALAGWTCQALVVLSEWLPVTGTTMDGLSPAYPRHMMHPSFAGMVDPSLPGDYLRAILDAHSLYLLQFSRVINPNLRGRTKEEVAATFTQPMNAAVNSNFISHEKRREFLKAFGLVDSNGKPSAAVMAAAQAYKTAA
Experiment: inhibitors of RVFV nucleoprotein–RNA binding, primary screen, biochemical, fluorescence polarization (AID 651828)
Details: RVFV N-RNA binding, stronger effect = lower value, concentration not given here

Compared with `O=C(CCN1C(=O)c2ccccc2C1=O)Oc1c(-c2ccco2)oc2ccccc2c1=O`, `O=C1c2ccc(-c3nc4ccccc4c(=O)o3)cc2C(=O)N1c1ccc2c(c1)OCO2` is lower in % bound: 95% for the first, 90% for the second.

Compared with `COc1ccccc1C(c1c(C)[nH][nH]c1=O)C(C#N)C#N` (centres undefined), `CN(C)C(C#N)c1cn(C)c2ccccc12` (centres undefined) is lower in % bound: 95.8% for the first, 94.2% for the second.

First: O=C(CCC(=O)c1ccccc1)c1ccccc1
Second: O=C(NCCc1ccccc1)Nc1ccccc1
The % bound of the first is lower: 93.9% for the first, 108% for the second.

Going from `CS(=O)(=O)N1CCN(C(=O)CSc2ccccc2)CC1` to `CS(=O)(=O)NCCS(=O)(=O)N1CCN(c2ccccc2)CC1`, the % bound rises from 80.6% to 97.1%.

Compared with `COc1cc(C2c3c(oc4ccccc4c3=O)C(=O)N2CCCOC(C)C)cc(Br)c1O` (centres undefined), `COc1cccc(-c2ccc(=O)n(CC(=O)NCc3ccccc3)n2)c1` is lower in % bound: 97.6% for the first, 85% for the second.

First: CCOC(=O)c1cn[nH]c1NC(=S)Nc1ccccc1
Second: Cc1[nH]c2ccccc2c1SCC(=O)Nc1nccs1
The % bound of the first is lower: 98.6% for the first, 108% for the second.

Going from `Cc1nc(N)sc1-c1ccnc(Nc2cccc([N+](=O)[O-])c2)n1` to `CSc1sc(C(=O)NC(=O)NCc2cccnc2)c(C)c1-c1ccon1`, the % bound falls from 104% to 93.2%.

Compared with `Cc1nc2sc(C(c3ccccc3Cl)N(C)Cc3ccccc3)c(O)n2n1` (centres undefined), `CCCNC(=O)c1c(N)n(-c2ccccc2)c2nc3ccccc3nc12` is lower in % bound: 108% for the first, 95.9% for the second.

First: CCC(=O)Nc1ccc(C(=O)n2nnc3ccccc32)cc1
Second: CN1CCN(C(=O)c2ccccc2NC(=O)c2ccc(Cl)cc2)CC1
The % bound of the first is lower: 94.2% for the first, 100% for the second.

First: CNS(=O)(=O)c1ccc(NC(=O)C2CC3C=CC2C3)cc1 (centres undefined)
Second: C/C(=N/NC(=O)c1ccoc1C)c1ccc(NC(=O)c2ccco2)cc1
The % bound of the first is higher: 99.1% for the first, 91.1% for the second.

Going from `CC1(C)C/C(=N/O)c2ccoc2C1` to `C/C(=N\NC1=NCCCCC1)c1ccccc1`, the % bound falls from 97.9% to 95.3%.

Compared with `CCC(=O)N=c1sc2cc(Br)ccc2n1CCOC`, `COc1ccc(CCC(=O)NCC#N)cc1` is lower in % bound: 101% for the first, 86.2% for the second.

Going from `CCOc1ccc(C(=O)Nc2cccc(-c3ccc4nncn4n3)c2)cc1` to `CCCNC1=C(c2ccc(OC)cc2)C(=O)c2ccccc21`, the % bound falls from 107% to 95.2%.

Compared with `Cc1ccc2oc(C(=O)N(C)c3ccccc3)c(C)c2c1`, `COc1ccc2oc(=O)c(S(=O)(=O)c3ccccc3)cc2c1` is lower in % bound: 97.6% for the first, 85% for the second.

First: CC(=O)Oc1ccc(S(=NS(=O)(=O)c2ccccc2)c2ccc(OC(C)=O)cc2)cc1
Second: O=S(=O)(c1ccccc1)N1CCn2cccc2C1c1ccccc1 (centres undefined)
The % bound of the first is lower: 94.2% for the first, 99.1% for the second.

Compared with `Cc1[nH]cc(Br)c(=O)c1OCC(=O)O`, `CCC(=O)NC1(C(F)(F)F)C(=O)NC(C)=C1C(=O)OC` (centres undefined) is higher in % bound: 95.2% for the first, 97% for the second.

Compared with `Cc1c(C(=O)NCCN2CCOCC2)sc2nc(-c3ccc(F)cc3)cn12`, `CCN1CCN(C(c2cccnc2)c2c(NC(C)=O)sc3c2CCCC3)CC1` (centres undefined) is higher in % bound: 97% for the first, 109% for the second.

First: N#Cc1c(NC(=S)NC(=O)c2ccco2)sc2c1CCCC2
Second: O=C(NCCSCc1ccco1)C1CCC1
The % bound of the first is lower: 97.3% for the first, 98.2% for the second.

First: CC1CCN(CC(=O)Nc2nccs2)CC1
Second: CCN(CC)C(=O)N1CC(C)CC(C)C1 (centres undefined)
The % bound of the first is lower: 91.9% for the first, 95.2% for the second.

First: CCC1CCC(N(CC)CCN(C)C)CC1 (centres undefined)
Second: CN(C)c1ccc(C=NCC(O)CN=Cc2ccc(N(C)C)cc2)cc1 (centres undefined)
The % bound of the first is higher: 112% for the first, 97.1% for the second.

Going from `C[C@H](N[C@@H](CCc1ccccc1)C(=O)O)C(=O)N1Cc2ccccc2C[C@H]1C(=O)O` to `N#Cc1cccc2c1-c1ccccc1C2`, the % bound falls from 100% to 96%.

First: O=C(O)CN1C(=O)/C(=C2/OC(=O)c3ccccc32)SC1=S
Second: CCSc1nc2ccccc2c(=O)n1C
The % bound of the first is lower: 95.4% for the first, 96.2% for the second.

Compared with `Cn1c(=O)c2cc3c(=O)n(C)c(=O)c3cc2c1=O`, `O=C1CC2(CCCC2)C(=O)N1c1ccc(S(=O)(=O)NCc2ccco2)cc1Cl` is lower in % bound: 101% for the first, 94.5% for the second.

Going from `COc1c(C(=O)O/N=C(\N)c2cccs2)csc1Cl` to `COC(=O)COc1cccc(NC(=O)Cc2cccs2)c1`, the % bound rises from 95.1% to 98.5%.

Going from `Cc1ccc(S(=O)(=O)NCc2csc(C)n2)c(C)c1` to `CC(C)CC(=O)Nc1ccncc1`, the % bound falls from 105% to 86%.

First: CC(C)N1C(=O)CNC1=S
Second: CCSc1nc(=O)[nH]c2c1CCC2
The % bound of the first is higher: 98% for the first, 92.2% for the second.

`O=C(OCCO)c1cc(Cl)c(C(=O)OCCO)cc1Cl` showed a % bound of 104%.

With `O=C(Nc1cccc(Nc2nccc(Nc3cccc(C(F)(F)F)c3)n2)c1)C1CC1` the % bound was 112% and 103%.
